Test results from the supplement of paper PMC10849652.
The full data set covers some 7,900 targets. This sample favours those with a hit. About 0.6% of all pairs of compound and target were hits.

How the values were obtained:
Assay in all cases: log2 fold change, soluble protein after heating vs DMSO (PISA); higher = thermal stabilisation; K562 cells, 10 uM, 30 min; active = over 0.2 and 3.5 SD of the protein, either way, in both replicates (recomputed)
[1] = compound: COC1=CC=C(C=C1)CN2C=CC3=C2C=C(C=C3)C(=O)NO
How it was run: (§1)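 K562 cells at 2×10^6 cells/mL were given 10 μM compound for 30 min. Aliquots then went through 3 min of heating across 48°C-58°C, were pooled, and were extracted in PBS with 0.5% NP-40 at 4°C, and the supernatant after 21,000xg for 90 min was quantified by TMTpro 16plex LC-MS/MS with channel sums equalised. Thermal stability relative to control samples, from duplicates, is given as log2 fold change.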

filanesib = compound: CON(C)C(=O)N1N=C(c2cc(F)ccc2F)S[C@@]1(CCCN)c1ccccc1 [filanesib]
How it was run: as §1

zotarolimus = compound: CO[C@H]1C[C@@H]2CC[C@@H](C)[C@@](O)(O2)C(=O)C(=O)N2CCCC[C@H]2C(=O)O[C@H]([C@H](C)C[C@@H]2CC[C@H](n3cnnn3)[C@H](OC)C2)CC(=O)[C@H](C)/C=C(\C)[C@@H](O)[C@@H](OC)C(=O)[C@H](C)C[C@H](C)/C=C/C=C/C=C/1C [zotarolimus]
How it was run: as §1

idasanutlin = compound: COc1cc(C(=O)O)ccc1NC(=O)[C@@H]1N[C@@H](CC(C)(C)C)[C@](C#N)(c2ccc(Cl)cc2F)[C@H]1c1cccc(Cl)c1F [idasanutlin]
How it was run: as §1

alisertib = compound: COc1cc(Nc2ncc3c(n2)-c2ccc(Cl)cc2C(c2c(F)cccc2OC)=NC3)ccc1C(=O)O [alisertib]
How it was run: as §1

[2] = compound: COc1cc2nc(-c3cc(F)ccc3O)nc(N[C@@H]3CNC[C@H]3C(C)(C)O)c2cc1OC
How it was run: as §1

gefitinib = compound: COc1cc2ncnc(Nc3ccc(F)c(Cl)c3)c2cc1OCCCN1CCOCC1 [gefitinib]
How it was run: as §1

[3] = compound: COc1cccc2cc(-c3nc([C@H]4CC[C@H](C(=O)O)CC4)n4ncnc(N)c34)[nH]c12
How it was run: as §1

lapatinib = compound: CS(=O)(=O)CCNCc1ccc(-c2ccc3ncnc(Nc4ccc(OCc5cccc(F)c5)c(Cl)c4)c3c2)o1 [lapatinib]
How it was run: as §1

pictilisib = compound: CS(=O)(=O)N1CCN(Cc2cc3nc(-c4cccc5[nH]ncc45)nc(N4CCOCC4)c3s2)CC1 [pictilisib]
How it was run: as §1

[4] = compound: CS(=O)(=O)c1ccc(-c2cnc(N)c(C(=O)Nc3ccccc3)n2)cc1
How it was run: as §1

crizotinib = compound: C[C@@H](Oc1cc(-c2cnn(C3CCNCC3)c2)cnc1N)c1c(Cl)ccc(F)c1Cl [crizotinib]
How it was run: as §1

[5] = compound: C[C@@H]1COCCN1C2=NC(=NC(=C2)C3(CC3)S(=O)(=O)C)C4=C5C=CNC5=CC=C4
How it was run: as §1

[6] = compound: C[C@H](C1=CC=C(C=C1)C(=O)NC2=C3C=CNC3=NC=C2)N
How it was run: as §1

duvelisib = compound: C[C@H](Nc1ncnc2nc[nH]c12)c1cc2cccc(Cl)c2c(=O)n1-c1ccccc1 [duvelisib]
How it was run: as §1

gandotinib = compound: Cc1cc(Nc2cc(CN3CCOCC3)c3nc(C)c(Cc4ccc(Cl)cc4F)n3n2)n[nH]1 [gandotinib]
How it was run: as §1

tozasertib = compound: Cc1cc(Nc2cc(N3CCN(C)CC3)nc(Sc3ccc(NC(=O)C4CC4)cc3)n2)n[nH]1 [tozasertib]
How it was run: as §1

[7] = compound: Cc1cc(SCc2sc(-c3ccc(C(F)(F)F)cc3)nc2C)ccc1OCC(=O)O
How it was run: as §1

doramapimod = compound: Cc1ccc(-n2nc(C(C)(C)C)cc2NC(=O)Nc2ccc(OCCN3CCOCC3)c3ccccc23)cc1 [doramapimod]
How it was run: as §1

ispinesib = compound: Cc1ccc(C(=O)N(CCCN)[C@@H](c2nc3cc(Cl)ccc3c(=O)n2Cc2ccccc2)C(C)C)cc1 [ispinesib]
How it was run: as §1

Measured: log2 fold change

GNL1 (UniProt P36915)
inactive: [1] 0.047 | filanesib -0.066 | zotarolimus 0.049 | idasanutlin -0.056 | alisertib -0.107 | [2] 0.039 | gefitinib 0.031 | [3] 0.061 | lapatinib 0.011 | pictilisib 0.04 | [4] 0.051 | crizotinib -0.014 | [5] 0.162 | [6] -0.011 | duvelisib 0.013 | gandotinib 0.028 | tozasertib -0.014 | [7] 0.052 | doramapimod -0.019 | ispinesib 0.087

GLA (UniProt P06280)
UniProt P06280, sequence (P06280 whole entry, looked up): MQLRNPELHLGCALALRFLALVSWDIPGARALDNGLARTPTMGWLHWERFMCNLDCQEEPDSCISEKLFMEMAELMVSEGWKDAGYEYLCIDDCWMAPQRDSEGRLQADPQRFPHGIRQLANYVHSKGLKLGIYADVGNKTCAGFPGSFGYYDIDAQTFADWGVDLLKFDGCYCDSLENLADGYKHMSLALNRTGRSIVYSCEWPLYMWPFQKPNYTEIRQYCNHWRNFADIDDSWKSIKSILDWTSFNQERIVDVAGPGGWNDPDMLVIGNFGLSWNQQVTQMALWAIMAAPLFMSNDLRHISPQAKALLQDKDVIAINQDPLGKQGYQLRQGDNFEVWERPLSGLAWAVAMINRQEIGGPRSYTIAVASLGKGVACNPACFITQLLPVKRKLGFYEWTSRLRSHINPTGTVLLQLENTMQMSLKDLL
inactive: [1] 0.033 | filanesib -0.048 | zotarolimus -0.003 | idasanutlin 0.06 | alisertib -0.089 | [2] 0.018 | gefitinib -0.011 | [3] 0.01 | lapatinib -0.026 | pictilisib -0.06 | [4] -0.033 | crizotinib -0.205 | [5] -0.019 | [6] 0.018 | duvelisib -0.027 | gandotinib -0.066 | tozasertib -0.03 | [7] 0.034 | doramapimod -0.036 | ispinesib -0.148

FMC1 (UniProt Q96HJ9)
UniProt Q96HJ9, sequence (Q96HJ9 whole entry, looked up): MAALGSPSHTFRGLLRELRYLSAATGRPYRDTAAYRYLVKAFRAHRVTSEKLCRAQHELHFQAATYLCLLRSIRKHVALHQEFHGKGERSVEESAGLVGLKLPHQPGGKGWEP
inactive: [1] 0.068 | filanesib -0.037 | zotarolimus -0.101 | idasanutlin -0.091 | alisertib -0.042 | [2] -0.008 | gefitinib 0.06 | [3] 0.023 | lapatinib -0.018 | pictilisib 0.024 | [4] 0.021 | crizotinib 0.195 | [5] -0.157 | [6] 0.082 | duvelisib -0.046 | gandotinib 0.024 | tozasertib -0.058 | [7] -0.018 | doramapimod -0.137 | ispinesib -0.314

HMOX2 (UniProt P30519)
UniProt P30519, sequence (P30519 whole entry, looked up): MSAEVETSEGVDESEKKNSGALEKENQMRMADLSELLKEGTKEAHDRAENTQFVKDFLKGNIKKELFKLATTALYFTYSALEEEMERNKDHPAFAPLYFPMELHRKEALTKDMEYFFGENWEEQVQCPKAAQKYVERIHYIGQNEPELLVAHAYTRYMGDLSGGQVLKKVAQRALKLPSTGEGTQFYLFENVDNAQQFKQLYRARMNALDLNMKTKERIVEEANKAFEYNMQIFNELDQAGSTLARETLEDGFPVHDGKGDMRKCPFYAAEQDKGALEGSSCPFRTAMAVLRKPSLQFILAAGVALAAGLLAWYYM
active: [1] 0.444
inactive: filanesib 0.085 | zotarolimus 0.027 | idasanutlin 0.148 | alisertib -0.03 | [2] 0.036 | gefitinib 0.006 | [3] -0.041 | lapatinib -0.045 | pictilisib -0.04 | [4] 0.07 | crizotinib -0.03 | [5] 0.022 | [6] 0.008 | duvelisib 0.011 | gandotinib 0.017 | tozasertib -0.007 | [7] 0.041 | doramapimod 0.062 | ispinesib -0.028

HOMER1 (UniProt Q86YM7)
inactive: [1] 0.168 | filanesib 0.051 | zotarolimus 0.043 | idasanutlin 0.011 | alisertib -0.083 | [2] -0.023 | gefitinib 0.086 | [3] -0.042 | lapatinib 0.073 | pictilisib -0.001 | [4] -0.011 | crizotinib -0.015 | [5] 0.071 | [6] -0.014 | duvelisib 0.024 | gandotinib -0.068 | tozasertib 0.046 | [7] -0.002 | doramapimod 0.027 | ispinesib 0.083

GTF2B (UniProt Q00403)
inactive: [1] 0.046 | filanesib -0.018 | zotarolimus 0.054 | idasanutlin -0.085 | alisertib -0.037 | [2] -0.001 | gefitinib 0.02 | [3] -0.006 | lapatinib -0.047 | pictilisib -0.025 | [4] -0.007 | crizotinib -0.044 | [5] 0.115 | [6] 0.001 | duvelisib 0.121 | gandotinib -0.146 | tozasertib 0.102 | [7] 0.127 | doramapimod -0.044 | ispinesib -0.091

GCDH (UniProt Q92947)
inactive: [1] 0.02 | filanesib -0.081 | zotarolimus 0.027 | idasanutlin -0.066 | alisertib -0.066 | [2] -0.011 | gefitinib 0.042 | [3] 0.016 | lapatinib -0.004 | pictilisib -0.02 | [4] 0.004 | crizotinib 0.058 | [5] 0.112 | [6] -0.032 | duvelisib 0.098 | gandotinib 0.076 | tozasertib -0.107 | [7] -0.021 | doramapimod -0.012 | ispinesib 0.041

HSPA8 (UniProt E9PK54)
inactive: [1] 0.011 | filanesib 0.033 | zotarolimus -0.015 | idasanutlin -0.037 | alisertib -0.186 | [2] -0.208 | gefitinib -0.077 | [3] -0.002 | lapatinib 0.17 | pictilisib -0.071 | [4] -0.05 | crizotinib -0.023 | [5] -0.272 | [6] 0.334 | duvelisib -0.05 | gandotinib 0.01 | tozasertib 0.033 | [7] 0.088 | doramapimod 0.143 | ispinesib 0.012

GCC2 (UniProt Q8IWJ2)
UniProt Q8IWJ2, sequence (Q8IWJ2 whole entry, looked up): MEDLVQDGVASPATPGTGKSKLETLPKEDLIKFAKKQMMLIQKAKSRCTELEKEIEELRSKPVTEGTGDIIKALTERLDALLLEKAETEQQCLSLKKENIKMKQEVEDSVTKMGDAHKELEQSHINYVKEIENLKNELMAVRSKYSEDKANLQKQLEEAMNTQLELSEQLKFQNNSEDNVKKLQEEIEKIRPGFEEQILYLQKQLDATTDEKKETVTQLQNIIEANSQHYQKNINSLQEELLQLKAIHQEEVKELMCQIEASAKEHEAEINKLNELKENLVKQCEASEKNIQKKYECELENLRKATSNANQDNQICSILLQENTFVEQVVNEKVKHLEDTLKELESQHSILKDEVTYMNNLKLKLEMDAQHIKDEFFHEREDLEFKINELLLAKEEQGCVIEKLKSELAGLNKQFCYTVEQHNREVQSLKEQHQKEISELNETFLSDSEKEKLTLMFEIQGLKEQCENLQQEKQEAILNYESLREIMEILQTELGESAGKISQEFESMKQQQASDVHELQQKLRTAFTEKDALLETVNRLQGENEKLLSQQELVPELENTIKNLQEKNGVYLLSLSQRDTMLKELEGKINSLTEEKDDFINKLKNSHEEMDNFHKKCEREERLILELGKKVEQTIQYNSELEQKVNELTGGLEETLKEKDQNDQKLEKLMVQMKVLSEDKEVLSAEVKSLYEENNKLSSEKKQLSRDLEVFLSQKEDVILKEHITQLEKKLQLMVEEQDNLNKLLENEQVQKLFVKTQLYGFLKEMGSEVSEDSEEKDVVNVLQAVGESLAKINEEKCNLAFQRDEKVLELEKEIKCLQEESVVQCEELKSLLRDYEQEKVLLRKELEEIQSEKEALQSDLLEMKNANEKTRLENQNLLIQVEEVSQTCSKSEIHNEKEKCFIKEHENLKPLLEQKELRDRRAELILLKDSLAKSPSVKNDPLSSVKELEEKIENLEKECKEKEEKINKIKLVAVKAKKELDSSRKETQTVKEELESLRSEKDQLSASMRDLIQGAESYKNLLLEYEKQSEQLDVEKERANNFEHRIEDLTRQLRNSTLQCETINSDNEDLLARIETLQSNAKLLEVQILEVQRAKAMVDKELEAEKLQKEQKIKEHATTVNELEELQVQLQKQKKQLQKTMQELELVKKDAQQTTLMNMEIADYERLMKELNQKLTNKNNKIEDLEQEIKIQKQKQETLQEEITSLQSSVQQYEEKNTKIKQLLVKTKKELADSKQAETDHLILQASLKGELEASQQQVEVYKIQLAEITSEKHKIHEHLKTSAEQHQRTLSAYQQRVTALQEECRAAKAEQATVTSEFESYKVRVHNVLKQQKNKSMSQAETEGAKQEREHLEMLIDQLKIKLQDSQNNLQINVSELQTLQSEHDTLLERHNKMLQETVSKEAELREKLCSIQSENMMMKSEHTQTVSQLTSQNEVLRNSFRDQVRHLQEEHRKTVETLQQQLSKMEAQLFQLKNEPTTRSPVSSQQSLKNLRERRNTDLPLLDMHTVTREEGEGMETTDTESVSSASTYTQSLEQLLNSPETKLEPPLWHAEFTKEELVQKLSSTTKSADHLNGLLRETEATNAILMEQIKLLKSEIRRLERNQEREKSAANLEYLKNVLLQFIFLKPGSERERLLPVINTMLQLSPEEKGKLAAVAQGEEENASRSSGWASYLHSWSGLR
inactive: [1] -0.037 | filanesib 0.137 | zotarolimus 0.074 | idasanutlin 0.065 | alisertib -0.046 | [2] -0.037 | gefitinib 0.024 | [3] -0.11 | lapatinib 0.056 | pictilisib 0.014 | [4] 0.04 | crizotinib -0.01 | [5] -0.104 | [6] 0.246 | duvelisib -0.007 | gandotinib 0.081 | tozasertib 0.113 | [7] 0.048 | doramapimod 0.136 | ispinesib -0.173

HIST2H2BF isoform 2 (UniProt Q5QNW6)
inactive: [1] 0.062 | filanesib 0.248 | zotarolimus -0.163 | idasanutlin 0.437 | alisertib 0.081 | [2] -0.112 | gefitinib 0.053 | [3] -0.314 | lapatinib 0.047 | pictilisib -0.137 | [4] -0.049 | crizotinib -0.095 | [5] -0.279 | [6] 0.38 | duvelisib -0.051 | gandotinib -0.018 | tozasertib 0.119 | [7] -0.064 | doramapimod 0.253 | ispinesib -0.178

GTF3C4 (UniProt Q9UKN8)
inactive: [1] -0.038 | filanesib 0.034 | zotarolimus 0.019 | idasanutlin -0.003 | alisertib -0.032 | [2] 0.007 | gefitinib 0.058 | [3] -0.011 | lapatinib 0.029 | pictilisib 0.028 | [4] -0.011 | crizotinib 0.078 | [5] 0.04 | [6] -0.015 | duvelisib 0.035 | gandotinib -0.05 | tozasertib 0.059 | [7] -0.063 | doramapimod -0.019 | ispinesib 0.06

HMGN2 (UniProt P05204)
inactive: [1] 0.01 | filanesib -0.043 | zotarolimus -0.048 | idasanutlin 0.041 | alisertib -0.028 | [2] 0.073 | gefitinib 0.046 | [3] 0.09 | lapatinib -0.051 | pictilisib -0.264 | [4] -0.093 | crizotinib 0.051 | [5] -0.201 | [6] -0.019 | duvelisib -0.062 | gandotinib -0.212 | tozasertib -0.031 | [7] -0.058 | doramapimod -0.1 | ispinesib -0.048

HLTF (UniProt Q14527)
inactive: [1] -0.027 | filanesib -0.004 | zotarolimus -0.042 | idasanutlin -0.049 | alisertib 0.008 | [2] 0.081 | [3] -0.126 | lapatinib 0.013 | pictilisib 0.007 | [4] -0.034 | crizotinib 0.045 | [5] -0.143 | [6] 0.006 | duvelisib -0.006 | gandotinib -0.078 | tozasertib -0.023 | [7] 0.063 | doramapimod -0.003 | ispinesib 0.006
active: gefitinib 0.334

HIST2H3A (UniProt Q71DI3)
inactive: [1] 0.037 | filanesib 0.268 | zotarolimus -0.167 | idasanutlin 0.508 | alisertib 0.001 | [2] -0.106 | gefitinib 0.061 | [3] -0.367 | lapatinib 0.065 | pictilisib -0.021 | [4] -0.106 | crizotinib -0.327 | [5] -0.204 | [6] 0.399 | duvelisib -0.359 | gandotinib -0.014 | tozasertib 0.106 | [7] -0.031 | doramapimod 0.098 | ispinesib -0.081

HIP1R (UniProt O75146)
UniProt O75146, sequence (O75146 whole entry, looked up): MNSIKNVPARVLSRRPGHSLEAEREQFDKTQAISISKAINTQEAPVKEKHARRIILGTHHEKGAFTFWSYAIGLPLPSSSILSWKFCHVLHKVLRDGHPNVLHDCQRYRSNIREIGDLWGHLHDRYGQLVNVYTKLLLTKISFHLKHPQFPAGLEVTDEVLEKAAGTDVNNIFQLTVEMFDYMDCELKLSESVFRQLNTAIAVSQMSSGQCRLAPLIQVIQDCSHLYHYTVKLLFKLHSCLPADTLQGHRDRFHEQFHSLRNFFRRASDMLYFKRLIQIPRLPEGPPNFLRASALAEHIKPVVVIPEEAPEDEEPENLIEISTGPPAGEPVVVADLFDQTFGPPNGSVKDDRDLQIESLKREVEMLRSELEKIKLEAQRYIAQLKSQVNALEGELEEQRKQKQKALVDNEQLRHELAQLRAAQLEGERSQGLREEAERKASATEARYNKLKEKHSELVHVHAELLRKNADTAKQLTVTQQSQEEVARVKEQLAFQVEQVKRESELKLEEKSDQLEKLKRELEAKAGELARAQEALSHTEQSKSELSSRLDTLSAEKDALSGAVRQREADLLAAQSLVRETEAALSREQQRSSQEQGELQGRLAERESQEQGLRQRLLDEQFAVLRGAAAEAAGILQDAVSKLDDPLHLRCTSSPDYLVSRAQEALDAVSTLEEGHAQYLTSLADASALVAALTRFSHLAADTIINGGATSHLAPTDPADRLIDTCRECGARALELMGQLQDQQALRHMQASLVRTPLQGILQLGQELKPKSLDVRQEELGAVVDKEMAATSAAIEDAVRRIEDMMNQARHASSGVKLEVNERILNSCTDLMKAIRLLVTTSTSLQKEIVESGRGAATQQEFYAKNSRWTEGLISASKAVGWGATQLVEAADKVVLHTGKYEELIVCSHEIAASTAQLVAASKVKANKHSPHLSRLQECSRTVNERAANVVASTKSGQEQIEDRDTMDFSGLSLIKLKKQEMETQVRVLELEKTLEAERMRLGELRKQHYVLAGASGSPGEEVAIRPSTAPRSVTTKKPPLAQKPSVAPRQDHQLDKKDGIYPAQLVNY
inactive: [1] -0.011 | filanesib -0.039 | zotarolimus -0.034 | idasanutlin -0.046 | alisertib 0.114 | [2] 0.027 | gefitinib -0.025 | [3] 0 | lapatinib -0.041 | pictilisib -0.011 | [4] 0.016 | crizotinib -0.1 | [5] 0.058 | [6] 0.026 | duvelisib -0.045 | gandotinib -0.069 | tozasertib -0.008 | [7] 0.029 | doramapimod 0.007 | ispinesib -0.097

GAPVD1 isoform 6 (UniProt Q14C86)
UniProt Q14C86, sequence (Q14C86 whole entry, looked up): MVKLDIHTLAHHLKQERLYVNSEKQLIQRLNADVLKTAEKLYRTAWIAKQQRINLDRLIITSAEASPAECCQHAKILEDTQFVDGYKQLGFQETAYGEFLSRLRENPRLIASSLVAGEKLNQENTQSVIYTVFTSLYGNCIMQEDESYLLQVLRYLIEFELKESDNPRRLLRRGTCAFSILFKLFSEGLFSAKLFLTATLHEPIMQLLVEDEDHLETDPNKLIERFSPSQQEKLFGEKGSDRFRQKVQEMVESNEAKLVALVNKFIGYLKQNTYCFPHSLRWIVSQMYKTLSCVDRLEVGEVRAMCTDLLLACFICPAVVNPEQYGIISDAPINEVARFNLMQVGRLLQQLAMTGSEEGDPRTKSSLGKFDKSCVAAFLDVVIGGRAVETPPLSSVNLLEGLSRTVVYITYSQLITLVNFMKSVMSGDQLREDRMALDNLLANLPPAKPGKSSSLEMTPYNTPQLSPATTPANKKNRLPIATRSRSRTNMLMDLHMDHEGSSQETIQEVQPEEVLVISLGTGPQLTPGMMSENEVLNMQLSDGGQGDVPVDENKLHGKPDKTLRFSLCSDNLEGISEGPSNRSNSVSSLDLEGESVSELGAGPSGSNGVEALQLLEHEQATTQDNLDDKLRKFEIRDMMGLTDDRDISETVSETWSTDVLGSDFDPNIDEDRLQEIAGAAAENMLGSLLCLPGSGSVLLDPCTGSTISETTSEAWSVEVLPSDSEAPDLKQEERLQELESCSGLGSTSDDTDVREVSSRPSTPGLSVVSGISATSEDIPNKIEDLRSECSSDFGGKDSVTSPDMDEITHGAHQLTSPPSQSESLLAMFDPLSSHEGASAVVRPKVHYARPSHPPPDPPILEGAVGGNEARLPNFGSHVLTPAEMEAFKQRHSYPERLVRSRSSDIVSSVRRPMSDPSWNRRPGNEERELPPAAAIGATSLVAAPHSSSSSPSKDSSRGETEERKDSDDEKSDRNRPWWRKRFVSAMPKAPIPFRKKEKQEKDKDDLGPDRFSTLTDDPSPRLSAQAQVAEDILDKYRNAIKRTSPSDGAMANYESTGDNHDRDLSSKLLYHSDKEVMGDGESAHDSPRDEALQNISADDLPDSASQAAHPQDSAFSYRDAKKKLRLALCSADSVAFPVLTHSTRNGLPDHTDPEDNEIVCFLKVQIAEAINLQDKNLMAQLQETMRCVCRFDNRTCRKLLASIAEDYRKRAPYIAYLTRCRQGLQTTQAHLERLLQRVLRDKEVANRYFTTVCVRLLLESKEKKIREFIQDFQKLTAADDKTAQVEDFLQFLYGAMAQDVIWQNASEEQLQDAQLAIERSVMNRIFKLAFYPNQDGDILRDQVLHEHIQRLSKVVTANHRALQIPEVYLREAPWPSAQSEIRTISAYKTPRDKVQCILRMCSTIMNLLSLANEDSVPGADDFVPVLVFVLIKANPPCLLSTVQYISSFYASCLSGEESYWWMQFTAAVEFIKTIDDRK
inactive: [1] 0.003 | filanesib 0.033 | zotarolimus 0.055 | idasanutlin -0.021 | alisertib 0.047 | [2] -0.048 | gefitinib -0.013 | [3] -0.068 | lapatinib 0.041 | pictilisib -0.025 | [4] -0.012 | crizotinib -0.145 | [5] 0.017 | [6] 0.075 | duvelisib -0.058 | gandotinib -0.081 | tozasertib 0.061 | [7] 0.147 | doramapimod 0.038 | ispinesib -0.133
